Screening data deposited in PubChem BioAssay by National Center for Advancing Translational Sciences (NCATS).
SARS PLpro yeast-1 = SARS-CoV PLP inhibition in yeast | S. cerevisiae expressing SARS-CoV PLpro, growth rescue | Potency, µM (doses to about 32.9 µM), most hits filed as activators | hit rate 0.19% among 330,000; calls by dose curve; note: nearly all actives have a fitted effect of over 55% in size
Cycloheximide cs = affects cycloheximide protein synthesis inhibition readout, counter-screen | max response, % | AID 2314 | hit rate 12% among 300,000 | cell reporter, cycloheximide protein synthesis inhibition counterscreen; in the data active = max response mostly above about 13%, no sharp cut-off; inactive = mostly below about 14%; note: read at 38.3 µM for the half of the compounds with a filed dose
Pf growth 96h = P. falciparum growth inhibition at 96 hour, primary screen for plastid delayed-death inhibitors. P. falciparum luciferase reporter growth, 96 h. Potency, µM (titrated, usually from 28.7 µM), actives largely listed as inhibitors. hit rate 6.9% among 320,000
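P. falciparum expressing integrated firefly luciferase, in erythrocytes at 2% hematocrit, 0.05% parasitemia, incubated with compounds 96 h at 37 C, 5% CO2. Growth inhibition read as loss of luminescence; two-generation exposure targets delayed-death apicoplast inhibitors.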
Pf growth 48h = inhibits P. falciparum growth in the first generation, 48 h | P. falciparum luciferase growth in erythrocytes, 48 h | Potency, µM (series often up to 28.7 µM), actives largely listed as inhibitors | hit rate 5.9% among 310,000
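Erythrocytes infected with P. falciparum carrying an integrated firefly luciferase reporter (2% hematocrit, 0.1% parasitemia final) were exposed to compounds in RPMI 1640 with 0.5% Albumax at 37 C, 5% CO2. Growth inhibition was scored as reduced luminescence.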
Shiga toxin inh = blocks Shiga toxin action in Vero cells | Vero cells, Shiga toxin protein synthesis inhibition reporter | inhibition, % at 38.7 µM | hit rate 9.2% among 290,000; in the data active = inhibition mostly above about 28%, no sharp cut-off; inactive = mostly below about 43%
NS1 function inh = inhibitors of influenza NS1 protein function; Potency, µM (highest dose often 46.1 µM); hit rate 0.4% among 270,000; AID 2326; calls by dose curve; note: actives are rising curves; nearly all actives have a fitted effect of over 50% in size
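Compounds were scored for reversing the slow growth caused by influenza A NS1 in S. cerevisiae, measured by optical density at 600 nm. Assay medium contained 2% galactose at pH 6.0; NS1-free yeast of the same strain were the positive control.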
SARS PLpro yeast-2 = Inhibits SARS-CoV PLP in yeast, hit validation. AID 652038. shares compounds with SARS PLpro yeast-1. hit rate 19% among 1,000. calls only. yeast expressing SARS-CoV PLpro, growth phenotype rescue; call rule not given here
Numbers stand for hits; i = inactive; ? = inconclusive; nt = no result given; + = active, no number; [ ] = dose if it differs, or a comment. Hits are enriched below; roughly 21% of the tested compounds scored in any of these assays. Unless noted, calls come from the whole dose curve; as a rule, active = well fitted inhibition curve with a large enough effect; inconclusive = small, poorly fitted or top-dose-only effect, or another doubt; inactive = no such curve, though single readings can be large or run the other way.

SMILES	SARS PLpro yeast-1	Cycloheximide cs	Pf growth 96h	Pf growth 48h	Shiga toxin inh	NS1 function inh	SARS PLpro yeast-2
CCN1CCN(c2nc3c(c(=O)[nH]c(=O)n3C)n2CCCSc2ncccn2)CC1	i	i	?	i	i	i	nt
CN(C)CCNS(=O)(=O)c1ccc2c3c(cccc13)C(=O)N2	i	i	i	i	nt	i	nt
O=C(CSc1nnc(-c2cccnc2)s1)Nc1ccccc1	?	i	i	i	i	i	+
COc1ccc(C(=O)NC2CCCCCC2)cc1S(=O)(=O)N1CCCC1	i	i	?	i	i	nt	nt
CCN(C(=O)CSc1nnc(-c2cccs2)n1CC)C1CCS(=O)(=O)C1 (stereo not drawn)	i	i	i	i	i	i	nt
Nc1nc(Nc2cccc(F)c2)nc(NCCO)c1[N+](=O)[O-]	i	i	?	?	i	i	nt
COCCNC(=S)N/N=C(\C)c1ccc2cc(OC)ccc2c1	8.91µM	i	?	?	i	i	i
O=C(C1=C[C@H](C2CC2)C[C@H](OCCCCO)O1)N1CCOCC1	i	i	i	i	i	i	nt
NC(=O)C1CCN(C(=O)c2cc(Cl)c3c(c2)OCCO3)CC1	2.5µM	nt	nt	nt	nt	nt	i
CC1CCCC(NC(=O)NC(=O)CCl)C1C (stereo not drawn)	?	i	10.4µM	0.0329µM	i	i	+
Cc1cccc(NC(=O)CSc2nnc(Cn3cnc4ccccc43)o2)c1	18µM	i	i	i	i	i	i
C=CCN(CC=C)C(=S)NC(=O)/C=C/c1ccccc1	2.82µM	i	i	i	i	i	i
CNC(=S)N/N=C(\C)c1ccc2c(c1)OCCO2	?	19	i	i	i	i	+
O=C(Cn1nnc(-c2ccccc2F)n1)Nc1ccc2c(c1)OCO2	?	i	i	nt	i	i	i
CCOc1ccc(C(=O)Nc2ccc(NC(=O)c3cccs3)cc2)cc1[N+](=O)[O-]	3.98µM	i	i	i	i	i	+
Cc1ccc(C)c(/C=N/NC(=S)NC(C)C)c1	7.1µM	i	13µM	?	i	i	?
CCCCNC(=O)CCCCCNS(=O)(=O)c1ccc(OC)cc1	?	i	i	i	i	i	i
COc1cc(C(c2oc(CO)cc(=O)c2O)c2oc(CO)cc(=O)c2O)cc(OC)c1OC	?	i	?	i	i	nt	i
Cc1ccc(CN2CCN(/N=C/c3sccc3C)CC2)c(C)c1	11.2µM	i	i	i	i	i	i
COc1ccc(CCNC(=O)CCNC(=O)c2ccc(Br)cc2)cc1OC	?	i	i	i	i	i	i
Cc1cc(Cl)cc(C)c1OCC(=O)NC1CCCCCC1	i	nt	nt	nt	nt	nt	nt
COCCNC(=O)c1ccc(CS(=O)(=O)c2ccc(C)cc2)o1	?	i	i	nt	i	i	i
O=C(c1ccc(O)c(Cl)c1)N1CCN(S(=O)(=O)c2ccccc2)CC1	?	i	i	i	i	i	i
COc1cccc(/C=N/NC(=O)c2c(C)nc3ccc(Br)cn23)c1O	?	i	i	11.7µM	i	nt	i
COc1ccccc1CNC(=S)NCCc1ccccc1	?	i	i	i	47	i	?
SMILES	SARS PLpro yeast-1	Cycloheximide cs	Pf growth 96h	Pf growth 48h	Shiga toxin inh	NS1 function inh	SARS PLpro yeast-2
O=C(COC(=O)c1cccc(OC(F)F)c1)Nc1ncccn1	i	nt	nt	nt	nt	nt	nt
CCC(=NNC(=O)c1ccc2c(c1)nc(C)n2CC)c1cc(F)ccc1O	10µM	nt	nt	nt	nt	nt	i
Cc1ccc(NC(=S)Nc2ccc3cn[nH]c3c2)cc1C	2.5µM	i	i	i	i	i	?
CC1=CC(C)(C)N2C(=O)C3(C(C#N)=C(N)OC4=C3C(=O)CC(C)(C)C4)c3cccc1c32 (stereo not drawn)	i	i	i	nt	i	i	nt
Cc1sc2ccccc2[n+]1CCC(=O)O	nt	nt	nt	nt	nt	i	nt
Cc1c(NC(=O)C(C)Sc2nc(N)cc(=O)[nH]2)c(=O)n(-c2ccccc2)n1C (stereo not drawn)	i	nt	i	i	nt	nt	nt
Cc1ccccc1-n1nc2c(c1NC(=O)c1ccc3c(c1)OCO3)CS(=O)(=O)C2	i	i	i	i	i	i	nt
C(=N\N=C\c1ccncc1)/c1ccncc1	i	nt	i	?	nt	nt	nt
CCc1cccc(NC(=O)C(NC(=O)C2CCCCC2)C(C)C)c1 (stereo not drawn)	i	i	i	?	i	nt	nt
Cc1ccc2c(c1)CCCN2N=O	?	i	i	i	i	i	nt
CCN(c1ccccc1)S(=O)(=O)c1ccc(OC)c(NC(=O)CN2C(=O)NC(C)(C)C2=O)c1	i	nt	i	i	nt	nt	nt
